# Pf apPOL block: Pf-apPOL inhibitors, biochemical, fluorescence; inhibition, % at 10 µM; Recombinant Pf-apPOL, molecular beacon fluorescence, 1.5 h; hit rate 0.25% among 210,000; AID 1794808, 2022; Plasmodium falciparum apicoplast DNA polymerase (apPOL)
# mHTT-CaM PPI inh: mutant huntingtin-calmodulin interaction inhibitors – biochemical, AlphaScreen, primary screen | AlphaScreen His-mHTT/GST-CaM binding, luminescence | P42858 | hit rate 3.6% among 190,000 | inhibition, % at 15 µM
# Target sequence (P42858 whole entry, looked up, change not shown): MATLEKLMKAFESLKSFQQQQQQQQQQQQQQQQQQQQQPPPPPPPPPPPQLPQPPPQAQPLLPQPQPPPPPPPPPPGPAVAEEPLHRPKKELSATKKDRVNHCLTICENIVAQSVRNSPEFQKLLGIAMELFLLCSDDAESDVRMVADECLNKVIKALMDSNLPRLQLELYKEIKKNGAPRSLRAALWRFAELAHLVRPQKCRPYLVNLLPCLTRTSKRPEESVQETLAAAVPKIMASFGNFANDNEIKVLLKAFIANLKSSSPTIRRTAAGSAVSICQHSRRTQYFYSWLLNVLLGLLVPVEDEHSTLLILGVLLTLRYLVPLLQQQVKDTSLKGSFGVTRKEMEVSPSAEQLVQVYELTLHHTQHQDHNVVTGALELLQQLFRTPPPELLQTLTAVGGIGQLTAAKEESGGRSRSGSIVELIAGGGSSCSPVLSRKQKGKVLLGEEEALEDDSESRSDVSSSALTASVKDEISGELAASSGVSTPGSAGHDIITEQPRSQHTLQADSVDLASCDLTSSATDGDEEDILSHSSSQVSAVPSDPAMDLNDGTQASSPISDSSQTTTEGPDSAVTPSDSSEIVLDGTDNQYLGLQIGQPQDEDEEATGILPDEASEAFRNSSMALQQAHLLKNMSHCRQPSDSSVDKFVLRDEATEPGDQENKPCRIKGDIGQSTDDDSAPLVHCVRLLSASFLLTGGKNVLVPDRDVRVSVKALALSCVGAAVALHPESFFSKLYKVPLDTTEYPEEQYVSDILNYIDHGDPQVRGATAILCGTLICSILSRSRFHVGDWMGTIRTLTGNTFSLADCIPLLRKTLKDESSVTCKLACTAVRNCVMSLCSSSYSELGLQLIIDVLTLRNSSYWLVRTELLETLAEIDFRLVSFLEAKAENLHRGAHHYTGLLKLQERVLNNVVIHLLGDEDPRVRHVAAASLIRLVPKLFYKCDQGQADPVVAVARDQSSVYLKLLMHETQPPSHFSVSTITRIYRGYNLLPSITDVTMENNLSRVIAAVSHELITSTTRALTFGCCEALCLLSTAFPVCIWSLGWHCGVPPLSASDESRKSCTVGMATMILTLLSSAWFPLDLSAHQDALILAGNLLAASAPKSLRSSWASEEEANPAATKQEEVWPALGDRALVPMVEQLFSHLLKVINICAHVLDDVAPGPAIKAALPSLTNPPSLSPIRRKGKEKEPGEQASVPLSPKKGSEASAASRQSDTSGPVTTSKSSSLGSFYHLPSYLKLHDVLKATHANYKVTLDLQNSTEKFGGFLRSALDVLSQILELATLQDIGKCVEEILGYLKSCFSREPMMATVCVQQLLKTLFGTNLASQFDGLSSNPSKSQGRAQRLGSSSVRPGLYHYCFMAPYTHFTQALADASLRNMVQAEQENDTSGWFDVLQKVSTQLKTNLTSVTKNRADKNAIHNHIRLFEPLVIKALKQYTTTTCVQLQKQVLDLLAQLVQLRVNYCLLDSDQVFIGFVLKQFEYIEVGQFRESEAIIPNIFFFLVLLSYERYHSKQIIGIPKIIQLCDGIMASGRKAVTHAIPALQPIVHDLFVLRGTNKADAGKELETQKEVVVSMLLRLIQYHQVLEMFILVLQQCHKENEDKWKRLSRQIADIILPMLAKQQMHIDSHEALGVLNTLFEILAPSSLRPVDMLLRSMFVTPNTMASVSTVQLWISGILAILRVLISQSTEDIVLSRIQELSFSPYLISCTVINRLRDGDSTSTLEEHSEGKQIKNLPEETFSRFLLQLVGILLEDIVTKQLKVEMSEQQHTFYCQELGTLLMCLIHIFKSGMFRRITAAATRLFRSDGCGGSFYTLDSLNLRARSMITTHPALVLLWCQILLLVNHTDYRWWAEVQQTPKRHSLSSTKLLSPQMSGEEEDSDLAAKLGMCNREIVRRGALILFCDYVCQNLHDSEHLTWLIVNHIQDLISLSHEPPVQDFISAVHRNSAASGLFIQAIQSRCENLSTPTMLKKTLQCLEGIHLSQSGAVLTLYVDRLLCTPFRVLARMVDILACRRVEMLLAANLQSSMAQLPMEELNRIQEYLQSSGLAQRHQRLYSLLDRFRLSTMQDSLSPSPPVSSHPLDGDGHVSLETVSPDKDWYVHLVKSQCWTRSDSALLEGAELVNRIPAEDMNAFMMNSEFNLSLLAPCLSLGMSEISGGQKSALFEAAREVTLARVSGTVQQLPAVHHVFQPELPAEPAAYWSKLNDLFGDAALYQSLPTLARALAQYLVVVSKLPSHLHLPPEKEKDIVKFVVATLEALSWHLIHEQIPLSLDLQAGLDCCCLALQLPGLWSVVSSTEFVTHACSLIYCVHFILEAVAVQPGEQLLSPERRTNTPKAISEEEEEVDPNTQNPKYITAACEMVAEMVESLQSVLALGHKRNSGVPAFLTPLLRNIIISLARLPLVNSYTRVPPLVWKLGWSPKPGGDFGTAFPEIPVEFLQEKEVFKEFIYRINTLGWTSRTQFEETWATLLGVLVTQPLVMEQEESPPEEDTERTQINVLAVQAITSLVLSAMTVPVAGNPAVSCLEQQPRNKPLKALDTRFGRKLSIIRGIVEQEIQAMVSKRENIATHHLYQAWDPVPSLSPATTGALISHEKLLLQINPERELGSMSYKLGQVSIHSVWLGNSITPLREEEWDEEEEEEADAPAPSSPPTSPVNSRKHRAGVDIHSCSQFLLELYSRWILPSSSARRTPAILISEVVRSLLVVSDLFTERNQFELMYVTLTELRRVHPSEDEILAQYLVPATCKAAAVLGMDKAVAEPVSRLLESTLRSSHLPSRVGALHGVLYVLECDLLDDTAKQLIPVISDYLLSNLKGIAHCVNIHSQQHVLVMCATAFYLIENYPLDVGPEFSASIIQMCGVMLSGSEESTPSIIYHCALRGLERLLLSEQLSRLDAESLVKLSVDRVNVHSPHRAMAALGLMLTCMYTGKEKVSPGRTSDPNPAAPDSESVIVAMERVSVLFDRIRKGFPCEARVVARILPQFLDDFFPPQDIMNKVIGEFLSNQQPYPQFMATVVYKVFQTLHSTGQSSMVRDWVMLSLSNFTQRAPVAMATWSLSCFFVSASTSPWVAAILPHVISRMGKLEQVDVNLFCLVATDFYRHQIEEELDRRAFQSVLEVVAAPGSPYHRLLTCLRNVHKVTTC
# Hits are given with their value; i = inactive; nt = no result shown; ! = not confirmed by another sample. The sample as a whole holds a higher share of hits than the screen did. Rule as the data show it: active = inhibition above about 50%; inactive = the rest.
SMILES,Pf apPOL block,mHTT-CaM PPI inh
CC1(C)CC(C)(c2ccc(Cl)cc2)c2ccccc2N1 (stereo unspecified),i,85
S=c1[nH]nc(-c2ccncc2)n1N=Cc1cn(-c2ccccc2)nc1-c1cccs1,i,nt
Cc1cc(C)cc(S(=O)(=O)NCCC2CCN(C(=O)c3ccccc3)CC2)c1,i,i
CS(=O)(=O)N1CCN(c2ccc(Nc3cccnc3)nn2)CC1,i,i
O=C1NC(/C=C/c2ccccc2)Nc2sc3c(c21)CCCC3 (stereo unspecified),i,66
CCN1CCN(C(=O)CCC2CCCN(C(=O)Nc3cccc(F)c3)C2)CC1 (stereo unspecified),i,i
O=C1C2C3C=CC(C4CC34)C2C(=O)N1c1cc([N+](=O)[O-])ccc1Cl (stereo unspecified),i,i
O=C(Nc1ccccc1-c1nc2ccccc2[nH]1)c1ccccc1F,i,i
COc1cccc(-c2nc(C3CCN(C(=O)c4ccc(Br)cc4)CC3)no2)c1,i,i
Brc1ccc2c(c1)C1CC(c3ccco3)=NN1C(c1cccs1)O2 (stereo unspecified),i,89.0
COc1ccccc1C1=NN(C(=O)CN2CCC(C)CC2)C(c2cccc(F)c2)C1 (stereo unspecified),i,i
CCC1CCCCN1S(=O)(=O)c1cc(OC)c(C)cc1C (stereo unspecified),i,i
Cc1ccc2c(c1C)NC(c1ccc([N+](=O)[O-])cc1)C1CC=CC21 (stereo unspecified),i,62
Cc1ccc(/C=C/NC(=O)c2ccco2)cc1C,i,76.7
Nc1cccc2c1NC(c1ccc(Cl)cc1)C1CCCC21 (stereo unspecified),i,90
COc1cc(/C=c2\sc3nc4ccccc4n3c2=O)cc(Br)c1OCC#N,i,i
Nc1cc(C2CCN(S(=O)(=O)c3ccc(F)c(F)c3)CC2)no1,i,i
CCCCCOc1ccc(NC(=O)CSc2cccc3cccnc23)cc1,i,83
CC1(C)CC(=O)C2=C(C1)Nc1ccccc1NC2c1cccc([N+](=O)[O-])c1 (stereo unspecified),i,i
COc1ccc2nc(C)cc(N)c2c1,i,i
Cc1ccc(NC(=O)c2cc3c(=O)oc4ccccc4c3s2)cc1F,i,i
Cc1ccc2nc(C(=O)Nc3ccccc3F)cc(N3CCOCC3)c2c1,i,i
CCOc1ccc2cc(C(N)=O)c(=Nc3ccc(C)cc3)oc2c1,i,i
COc1ccc(-n2nc(C(=O)NCC(=O)O)c3ccccc3c2=O)cc1,i,i
O=[N+]([O-])c1cc(-n2ncnc2-c2ccccc2Cl)ccc1F,i,i
SMILES,Pf apPOL block,mHTT-CaM PPI inh
C[C@@H](c1ccccc1)N1C[C@H](COCc2ccccc2)Oc2cc(N3CC[C@@H](N(C)C)C3)ccc2S1(=O)=O,i,100.2
CCn1c(=O)c2c(ncn2CC)n(-c2cccc(Cl)c2)c1=O,i,i
Cc1cccc(CN2CCN(C3CCN(C(=O)Nc4ccccc4F)CC3)C2=O)c1,i,i
Cn1nc(-c2nc(C3CC3)no2)c2c1CCN(C(=O)c1ccc(Cl)cc1)C2,i,i
COc1ccc(N2C(=O)CCC(C(=O)Nc3cc(OC)ccc3OC)C2c2ccc(F)cc2)cc1 (stereo unspecified),i,i
O=C1CCCC(=O)N1c1ccc(NC2CCCc3ccccc32)c([N+](=O)[O-])c1 (stereo unspecified),i,63
O=C(c1ccc(F)cc1)N1CCCCCC1,i,i
COc1ccc(S(=O)(=O)N2CCC(C(=O)Nc3sc(C)c(C)c3C#N)CC2)cc1,i,i
CN(C)c1ccc(-c2nc3n(n2)C(c2ccccc2)C2=C(CCCC2=O)N3)cc1 (stereo unspecified),i,i
Cc1ccc(C(=O)O)cc1N1C(=O)c2ccc(Oc3ccc([N+](=O)[O-])cc3)cc2C1=O,i,i
O=[N+]([O-])c1cc(C(F)(F)F)ccc1N1CCc2ccccc21,i,95.0
COc1ccc2oc(=N)c(C(=O)Nc3ccccc3F)cc2c1,i,i
CCN(CC)CCCNC(=O)CC(C(=O)N1CCc2ccccc21)n1ccnc1 (stereo unspecified),i,i
CC(CCc1ccco1)NC(=O)C1CCN(c2ncnc3c2nc2n3CCCCC2)CC1 (stereo unspecified),i,i
COc1ccc(C(=O)CC2(O)C(=O)N(Cc3ccc(Cl)cc3)c3ccccc32)cc1[N+](=O)[O-] (stereo unspecified),i,100
Cc1ccc2c(c1)NC1(CCN(C(=O)c3cccc(F)c3)CC1)c1cccn1-2,i,62
NC(=O)C1CCN(C(=O)Cc2cc(-c3ccco3)on2)CC1,73,i
COCCNC(=O)c1cnn2c(C)c(Cc3cc(C)ccc3C)c(C)nc12,i,i
O=c1oc2ccccc2c(O)c1C=Nc1ccc([N+](=O)[O-])cn1,i,i
Nc1nc(SCc2ccc(C(=O)NCCCO)cc2)nc2sc3c(c12)CCC3,i,i
CCCCN(C)S(=O)(=O)c1ccc(C(=O)Nc2nc3c(s2)Cc2ccccc2-3)cc1,i,i
O=C1OC(C2CCCCC2)=N/C1=C/c1ccc(Cl)cc1,i,i
COc1ccc(C(=O)CC2(O)C(=O)Nc3ccccc32)cc1[N+](=O)[O-] (stereo unspecified),i,i
COc1ccc(C2=N/C(=C\c3ccccc3F)C(=O)O2)cc1,i,i
O=C(CN1C(=O)/C(=C/c2ccc(Cl)cc2)Sc2ccccc21)NCCN1CCCC1,i,i
SMILES,Pf apPOL block,mHTT-CaM PPI inh
CCOc1ccc(CN2C(=O)CCC2(C)C(=O)NCCC(C)C)cc1 (stereo unspecified),i,i
Cc1ccc(CSc2nc3c(c(=O)n2-c2ccc(F)cc2)SCC3)cc1,i,i
O=C(CSc1nnc(-c2ccco2)c(-c2ccco2)n1)Nc1cccc(Br)c1,i,100.0
COc1ccc2oc(C)c(C(=O)O)c2c1,i,i
Cc1ccc2c(c1)NC1(CCN(C(=O)c3ccccc3Br)CC1)c1cccn1-2,i,89
COc1ccc(NC(=O)CSc2cccc3cccnc23)cc1,i,53!
Brc1ccc2[nH]c3c(c2c1)CCC3,i,nt
CC(C)NC(=O)c1ccc(OCC2CCN(C(=O)Cc3ccc(F)cc3)CC2)cc1,i,i
O=C1[C@H](Cc2ccccc2)NCCCC[C@@H](c2ccc(Cl)cc2)N1Cc1ccc(Cl)cc1,i,100
O=C(NCc1ccc(F)c(Cl)c1)c1cn2ccccc2n1,i,i
Cc1nc2c(C(=O)NC3CC3)cnn2c(C)c1Cc1cccc(Br)c1,i,92
COc1cc(OC)c2c(c1C(CCN1CCOCC1)c1ccc(N(C)C)cc1)OC(=O)CC2c1ccc(N(C)C)cc1 (stereo unspecified),i,100
O=C(NCCCN1CCOCC1)c1ccc(-c2ccccc2)cc1,i,i
Cc1ccc(/C=C(\C#N)c2nc(-c3ccc(Br)cc3)cs2)o1,i,i
CC1CCN(C(=O)C2c3ccccc3CCN2CC(=O)NC2CCCCC2)CC1 (stereo unspecified),i,i
CCOc1cc(-c2ccc(SC)cc2)cc(=O)c2c(C)oc(C)c12,i,70.0

# Source: PubChem BioAssay
